“And” between values parts separate entries of the source, which are not always exact repeats. Equal values may be shown once. This is part of a sample that, as a whole, favours compounds with a hit. Of some 83,000 tested, about 20% had one in any assay.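 Note: values are percent growth. 100 is the growth of untreated cells, values between 100 and 0 indicate rising inhibition; between -100 and 0 indicates cell death.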 The source made the active and inactive calls. How the source made its calls: active means growth percent below 10; inactive means the rest.

Test systems include SR leukemia; RPMI-8226 leukemia; OVCAR-8 ovarian; OVCAR-5 ovarian; OVCAR-4 ovarian; SK-OV-3 ovarian; IGROV1 ovarian; OVCAR-3 ovarian; HS 578T breast; NCI/ADR-RES ovarian.
Assay in all cases: NCI-60 one-dose screen, 48 h (100 = growth as untreated, 0 = no growth, -100 = all killed)
Conditions in all cases: 10 µM unless noted

Consider `Cc1c(Cl)c(C)c(Cc2c(C)c(Cl)c(C)c(Cl)c2O)c(O)c1Cl`, for which the growth in the experiment with SR leukemia was 22.7% (inactive); with RPMI-8226 leukemia, 10% (inactive); in the experiment with OVCAR-8 ovarian, 11.4% (inactive); in the experiment with OVCAR-5 ovarian, 45.6% (inactive); with OVCAR-4 ovarian it was 13.9% (inactive); with SK-OV-3 ovarian, -6.21% (active). Moreover, the growth in the experiment with IGROV1 ovarian is 38.8% (inactive); in the experiment with OVCAR-3 ovarian, 5.17% (active); in the experiment with HS 578T breast, 12.1% (inactive); in the experiment on NCI/ADR-RES ovarian it was -3.46% (active).
In the case of `COc1cc(C2c3cc4c(cc3C(OC(=O)C[n+]3ccccc3)C3COC(=O)C23)OCO4)cc(OC)c1OC` (stereo not given), the growth in the experiment on SR leukemia is 11.5% (inactive); in the experiment with RPMI-8226 leukemia it was 36.2% (inactive); with OVCAR-8 ovarian it was 14.7% (inactive); in the experiment on OVCAR-5 ovarian it was 54% (inactive); in the experiment with OVCAR-4 ovarian, 41.5% (inactive); in the experiment with SK-OV-3 ovarian, 33% (inactive). Also, the growth with IGROV1 ovarian is 16.5% (inactive); in the experiment with OVCAR-3 ovarian, -57.7% (active); in the experiment on HS 578T breast, 34.7% (inactive); with NCI/ADR-RES ovarian, -3.91% (active).
For `CC1=CC(=O)C=CC1=Nc1ccc(N(C)C)cc1`, the growth is 29.3% (inactive) in the experiment with SR leukemia; 66.5% (inactive) and -4.07% (active) in the experiment with RPMI-8226 leukemia; 85.7% (inactive) and 52% (inactive) in the experiment on OVCAR-8 ovarian; 140% (inactive) and 83.9% (inactive) in the experiment with OVCAR-5 ovarian; 44.9% (inactive) and 21.1% (inactive) with OVCAR-4 ovarian; 94.2% (inactive) and 71.8% (inactive) with SK-OV-3 ovarian. Further, the growth with IGROV1 ovarian was 88.5% (inactive) and 49.4% (inactive); in the experiment on OVCAR-3 ovarian, 69.4% (inactive) and -93.6% (active); in the experiment with HS 578T breast, 109% (inactive); with NCI/ADR-RES ovarian, 78.1% (inactive) and 37.9% (inactive).
For `O=C(O)c1cccc(Br)c1`, the growth in the experiment with SR leukemia is 90.2% (inactive) and 100% (inactive); in the experiment with RPMI-8226 leukemia, 103% (inactive) and 104% (inactive); with OVCAR-8 ovarian, 108% (inactive) and 100% (inactive); with OVCAR-5 ovarian, 100% (inactive) and 98.7% (inactive); with OVCAR-4 ovarian it was 99.5% (inactive) and 105% (inactive); with SK-OV-3 ovarian, 104% (inactive) and 106% (inactive). The growth in the experiment with IGROV1 ovarian is 105% (inactive) and 104% (inactive); in the experiment with OVCAR-3 ovarian, 100% (inactive) and 105% (inactive); in the experiment with HS 578T breast, 124% (inactive) and 101% (inactive); in the experiment on NCI/ADR-RES ovarian it was 98.1% (inactive) and 106% (inactive).
As for `CCCC(=O)Oc1ccc2ccccc2c1`, the growth with SR leukemia was 110% (inactive); in the experiment with RPMI-8226 leukemia it was 94.4% (inactive); in the experiment on OVCAR-8 ovarian, 94.6% (inactive); with OVCAR-5 ovarian, 117% (inactive); in the experiment on OVCAR-4 ovarian, 105% (inactive); with SK-OV-3 ovarian, 91.8% (inactive). For the same compound, the growth with IGROV1 ovarian is 106% (inactive); in the experiment on OVCAR-3 ovarian it was 113% (inactive); in the experiment on HS 578T breast, 92.7% (inactive); in the experiment with NCI/ADR-RES ovarian, 102% (inactive).
Take `CCN(C)c1ccccc1`: the growth in the experiment with SR leukemia is 93.3% (inactive); in the experiment with RPMI-8226 leukemia, 104% (inactive); in the experiment with OVCAR-8 ovarian it was 98.2% (inactive); in the experiment with OVCAR-5 ovarian, 115% (inactive); in the experiment with OVCAR-4 ovarian it was 109% (inactive); in the experiment with SK-OV-3 ovarian, 89.6% (inactive). For the same compound, the growth in the experiment with IGROV1 ovarian was 113% (inactive); in the experiment on OVCAR-3 ovarian, 108% (inactive); in the experiment on HS 578T breast it was 96.2% (inactive); in the experiment with NCI/ADR-RES ovarian it was 97.3% (inactive).
Take `COc1cc2c(cc1O)C(=O)CCCC2`: the growth in the experiment with SR leukemia was 102% (inactive); with RPMI-8226 leukemia, 104% (inactive); in the experiment on OVCAR-8 ovarian it was 117% (inactive); with OVCAR-5 ovarian, 92.8% (inactive); in the experiment with OVCAR-4 ovarian, 93.6% (inactive); in the experiment with SK-OV-3 ovarian, 108% (inactive). Also, the growth is 64.7% (inactive) in the experiment on IGROV1 ovarian, 101% (inactive) with OVCAR-3 ovarian, 110% (inactive) in the experiment on HS 578T breast and 94.5% (inactive) in the experiment with NCI/ADR-RES ovarian.
On to `NC(=O)Cc1nc(O)cc(=O)[nH]1`, for which the growth in the experiment with SR leukemia is 93.5% (inactive); with RPMI-8226 leukemia, 85.2% (inactive); in the experiment with OVCAR-8 ovarian it was 93.8% (inactive); in the experiment with OVCAR-5 ovarian it was 109% (inactive); in the experiment with OVCAR-4 ovarian it was 113% (inactive); in the experiment on SK-OV-3 ovarian it was 89.7% (inactive). In addition, the growth was 109% (inactive) in the experiment with IGROV1 ovarian, 109% (inactive) with OVCAR-3 ovarian, 91.9% (inactive) with HS 578T breast and 115% (inactive) in the experiment on NCI/ADR-RES ovarian.
`O=[N+]([O-])c1ccc(N2CCN=N2)cc1`: the growth was 78.6% (inactive) with SR leukemia; 92.7% (inactive) in the experiment with RPMI-8226 leukemia; 88% (inactive) in the experiment on OVCAR-8 ovarian; 87.7% (inactive) in the experiment with OVCAR-5 ovarian; 95.9% (inactive) in the experiment with OVCAR-4 ovarian; 89.6% (inactive) with SK-OV-3 ovarian. The growth in the experiment on IGROV1 ovarian was 96.1% (inactive); in the experiment with OVCAR-3 ovarian, 99.8% (inactive); in the experiment with HS 578T breast, 101% (inactive); in the experiment with NCI/ADR-RES ovarian, 100% (inactive).
Take `C(=N\OCCc1ccccc1)/c1ccccn1`: the growth in the experiment with SR leukemia was 96.5% (inactive) and 84.3% (inactive); with RPMI-8226 leukemia, 117% (inactive) and 98.3% (inactive); with OVCAR-8 ovarian, 108% (inactive) and 103% (inactive); with OVCAR-5 ovarian, 101% (inactive) and 102% (inactive); with OVCAR-4 ovarian, 114% (inactive) and 113% (inactive); with SK-OV-3 ovarian, 123% (inactive). In addition, the growth with IGROV1 ovarian is 111% (inactive); in the experiment on OVCAR-3 ovarian, 105% (inactive) and 104% (inactive); in the experiment on HS 578T breast it was 117% (inactive) and 105% (inactive); in the experiment on NCI/ADR-RES ovarian, 117% (inactive) and 104% (inactive).
`CCN(CC)CCNC(=O)c1ccc(NCN2C(=O)NC(c3ccccc3)(c3ccccc3)C2=O)cc1`: the growth was 99.5% (inactive) and 113% (inactive) in the experiment with SR leukemia; 104% (inactive) in the experiment on RPMI-8226 leukemia; 99.9% (inactive) and 111% (inactive) in the experiment with OVCAR-8 ovarian; 104% (inactive) and 119% (inactive) in the experiment with OVCAR-5 ovarian; 105% (inactive) and 104% (inactive) in the experiment on OVCAR-4 ovarian; 123% (inactive) and 90.9% (inactive) in the experiment with SK-OV-3 ovarian. The growth with IGROV1 ovarian was 144% (inactive) and 107% (inactive); with OVCAR-3 ovarian it was 110% (inactive) and 98.8% (inactive); with HS 578T breast it was 98.4% (inactive) and 103% (inactive); with NCI/ADR-RES ovarian, 107% (inactive) and 111% (inactive).

The record behind these values is PubChem BioAssay (NCI).
